Over roughly 16,000 sequences, “rpm ratio (pull-down/input)” has its median near 0.5; the highest 2% begin near 5.5. The entries come from a sample that favours the highest values as a whole.

The assay deals with T1, MBP-FoxP3dN (Mus musculus, UniProt Q99JB6 188-423).
T1 sequence: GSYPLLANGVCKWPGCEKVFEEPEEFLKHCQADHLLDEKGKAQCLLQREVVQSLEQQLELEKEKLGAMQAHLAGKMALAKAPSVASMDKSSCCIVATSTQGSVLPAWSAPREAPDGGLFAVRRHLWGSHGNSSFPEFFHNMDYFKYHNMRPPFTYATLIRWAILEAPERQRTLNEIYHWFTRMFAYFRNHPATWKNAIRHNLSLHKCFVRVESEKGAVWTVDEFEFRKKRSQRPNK
Put plainly: PD-seq (MBP pull-down with sequencing); 20 mM Tris-HCl pH 7.5, 100 mM NaCl, 1.5 mM MgCl2, 0.4 uM protein, 0.1 uM dsDNA library, 30 min, room temperature, amylose pull-down; high values mean tight binding. The note with it: protein: recombinant; tags: His6-MBP; chain copies: 2; dsDNA, one strand shown. Put shortly: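 A fragment of mouse FoxP3 or FoxP1 without its N-terminus, carrying a His6-MBP tag and produced in E. coli, was combined at 0.4 µM with a 0.1 µM degenerate double-stranded DNA library filled in with Klenow. The mixture sat for 30 min at room temperature in Tris pH 7.5 buffer containing NaCl and MgCl2. Protein–DNA complexes were captured on amylose resin, washed three times, and the DNA was freed with proteinase K, barcoded by PCR and sequenced on Illumina. Binding is expressed as reads-per-million enrichment of pull-down over input, with replicates pooled.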
Take “GATGATTGTTCTCCCAGCTGATGAATTTTTCGCCTCGAGTAAACAAATTTTCCTAATCTTTCTGTTCAAGCGCCATCTAC”: the binding signal is 0.467 RPM ratio (pull-down/input).

On to “GATGATTGTTCTCCCAGCTGATGAATTTTGCAACTCGAGTAAACAAATTTTCCTAATCTTTCTGTTCAAGCGCCATCTAC”, for which the binding signal was 6.24 RPM ratio (pull-down/input).

Take “GATGATTGTTCTCCCAGCTGATGAATTGATTTATTCGAGTAAACAAATTTTCCTAATCTTTCTGTTCAAGCGCCATCTAC”: the binding signal was 2.58 RPM ratio (pull-down/input).

With “GATGATTGTTCTCCCAGCTGATGAATTTGTATTGTCGAGTAAACAAATTTTCCTAATCTTTCTGTTCAAGCGCCATCTAC”, the binding signal was 6.39 RPM ratio (pull-down/input).

In the case of “GATGATTGTTCTCCCAGCTGATGAATTATGCATCTCGAGTAAACAAATTTTCCTAATCTTTCTGTTCAAGCGCCATCTAC”, the binding signal is 7.47 RPM ratio (pull-down/input).

On to “GATGATTGTTCTCCCAGCTGATGAATTCGAGCCATCGAGTAAACAAATTTTCCTAATCTTTCTGTTCAAGCGCCATCTAC”, for which the binding signal is 1.13 RPM ratio (pull-down/input).

For the sequence “GATGATTGTTCTCCCAGCTGATGAATTGCCATCATCGAGTAAACAAATTTTCCTAATCTTTCTGTTCAAGCGCCATCTAC”, the binding signal was 1.56 RPM ratio (pull-down/input).

For “GATGATTGTTCTCCCAGCTGATGAATTTAGTTACTCGAGTAAACAAATTTTCCTAATCTTTCTGTTCAAGCGCCATCTAC”, the binding signal was 3.04 RPM ratio (pull-down/input).

Take “GATGATTGTTCTCCCAGCTGATGAATTAGACTTGTCGAGTAAACAAATTTTCCTAATCTTTCTGTTCAAGCGCCATCTAC”: the binding signal was 0.529 RPM ratio (pull-down/input).

As to “GATGATTGTTCTCCCAGCTGATGAATTATTAGCGTCGAGTAAACAAATTTTCCTAATCTTTCTGTTCAAGCGCCATCTAC”, the binding signal was 0.786 RPM ratio (pull-down/input).

Consider “GATGATTGTTCTCCCAGCTGATGAATTCAGCAAATCGAGTAAACAAATTTTCCTAATCTTTCTGTTCAAGCGCCATCTAC”, for which the binding signal is 0.539 RPM ratio (pull-down/input).

In the case of “GATGATTGTTCTCCCAGCTGATGAATTATGGCTCTCGAGTAAACAAATTTTCCTAATCTTTCTGTTCAAGCGCCATCTAC”, the binding signal is 0.643 RPM ratio (pull-down/input).

With “GATGATTGTTCTCCCAGCTGATGAATTCTGGCATTCGAGTAAACAAATTTTCCTAATCTTTCTGTTCAAGCGCCATCTAC”, the binding signal was 4.83 RPM ratio (pull-down/input).

In the case of “GATGATTGTTCTCCCAGCTGATGAATTGATTGTGTCGAGTAAACAAATTTTCCTAATCTTTCTGTTCAAGCGCCATCTAC”, the binding signal was 3.72 RPM ratio (pull-down/input).

In the case of “GATGATTGTTCTCCCAGCTGATGAATTTCAGCATTCGAGTAAACAAATTTTCCTAATCTTTCTGTTCAAGCGCCATCTAC”, the binding signal is 4.99 RPM ratio (pull-down/input).

As for “GATGATTGTTCTCCCAGCTGATGAATTACGTACATCGAGTAAACAAATTTTCCTAATCTTTCTGTTCAAGCGCCATCTAC”, the binding signal is 0.647 RPM ratio (pull-down/input).

“GATGATTGTTCTCCCAGCTGATGAATTCCGCTGTTCGAGTAAACAAATTTTCCTAATCTTTCTGTTCAAGCGCCATCTAC”: the binding signal is 1.28 RPM ratio (pull-down/input).

“GATGATTGTTCTCCCAGCTGATGAATTGGAAGCCTCGAGTAAACAAATTTTCCTAATCTTTCTGTTCAAGCGCCATCTAC”: the binding signal is 0.359 RPM ratio (pull-down/input).

The values above are taken from paper PMC12820563, “FoxP3 forms a head-to-head dimer in vivo and stabilizes its multimerization on adjacent microsatellites”.
